Source: the supplement of paper PMC10646978
± gives the standard deviation.

Columns and labels:
Details in all cases: modulator concentration 10 µM
[1] = system: RAW-Dual (murine macrophage reporter line); experiment: NF-kB reporter (SEAP) activity fold change vs agonist alone; higher = enhanced NF-kB activity
Method in brief: (§1)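 RAW-Dual murine macrophage reporter cells were plated at 50 000 per well in 384-well plates, pin-transferred compound to 10 μM final, and pre-incubated for 1 hour at 37 °C before a PRR agonist was added and the cells incubated overnight. NF-κB activity was read from supernatant SEAP with QUANTI-Blue at 620 nm absorbance, and IRF activity from Lucia luciferase with QUANTI-Luc by luminescence. Each signal was expressed as fold change by dividing by the mean agonist-only control on the same plate. Two replicate plates were averaged, with errors obtained by propagation.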

[2] = system: RAW-Dual (murine macrophage reporter line); experiment: IRF reporter (Lucia luciferase) activity fold change vs agonist alone; higher = enhanced IRF activity
Method in brief: as §1

[3] = system: RAW-Dual (murine macrophage reporter line); experiment: viability score (confluency relative to resting cells, overnight) (fraction); higher = more viable, active = viable (0.7 or more)
Method in brief: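 In 384-well plates, RAW-Dual macrophages received compound at a final 10 μM overnight. Two confluency masks were then made with IncuCyte software from IncuCyte images of all imaged wells. The viability score is defined as confluency relative to resting cells. Passing the cutoff required both masks to lie above 70% of resting cells.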

[4] = agonist: CpG ODN 1826 0.5 ug/mL

SMILES	NF-kB reporter [1, 4]	NF-kB reporter ([1]; agonist: LPS 0.1 ug/mL)	NF-kB reporter ([1]; agonist: MPLA […])	IRF reporter ([2]; agonist: 3'3'-cGAMP 10 ug/mL)	IRF reporter ([2]; agonist: LPS 0.1 ug/mL)	IRF reporter ([2]; agonist: MPLA […])	viability score [3]
O=C1OC(CNS(=O)(=O)c2ccccc2Cl)CN1c1ccc(Cl)c(Cl)c1 (centres undefined)	1.08 ± 0.078	1.22 ± 0.11	0.926 ± 0.058	1.13 ± 0.06	1.11 ± 0.068	1.08 ± 0.24	1.01 (active)
CCC1(CC)Cc2ccccc2C(CC(=O)N2CCOCC2)=N1.O=S(=O)(O)O	0.627 ± 0.058	1.13 ± 0.072	1.16 ± 0.096	0.601 ± 0.044	0.964 ± 0.074	1.16 ± 0.21	0.829 (active)
COc1cc2nc(N3CCN(C(=O)C4COc5ccccc5O4)CC3)nc(N)c2cc1OC (centres undefined) [Prestw-858]	0.138 ± 0.011	0.961 ± 0.071	1.34 ± 0.15	0.248 ± 0.012	1.19 ± 0.075	1.29 ± 0.13	0.953 (active)
C#CC1(O)CCC2C3CCC4=Cc5oncc5CC4(C)C3CCC21C (centres undefined)	1.26 ± 0.31	1.27 ± 0.094	1.2 ± 0.082	0.787 ± 0.046	1.35 ± 0.2	1.56 ± 0.15	0.958 (active)
CCn1c(C=Nn2cnnc2)nc2ccccc21	0.929 ± 0.11	1.08 ± 0.072	0.943 ± 0.036	0.972 ± 0.23	0.903 ± 0.048	0.911 ± 0.068	0.995 (active)
CCOC(=O)c1c(N2C(=O)C3C4C=CC(O4)C3C2=O)sc2c1CCCC2 (centres undefined)	0.87 ± 0.067	0.792 ± 0.11	0.77 ± 0.092	0.775 ± 0.038	0.962 ± 0.12	0.967 ± 0.18	0.934 (active)
O=C(CN1CCN(c2ccccc2F)C1=O)N1CCCC(Oc2cnccn2)C1 (centres undefined)	0.831 ± 0.039	0.931 ± 0.075	1.08 ± 0.062	1.02 ± 0.053	1.26 ± 0.27	1.37 ± 0.47	0.965 (active)
COc1cccc(O)c1O	1.72 ± 0.1	0.627 ± 0.083	0.321 ± 0.013	0.479 ± 0.022	0.422 ± 0.03	0.0889 ± 0.013	0.935 (active)
COc1cc2c(cc1OC)C1C(=O)c3ccc4c(c3OC1CO2)C=CC(C)(C)O4 (centres undefined)	0.92 ± 0.071	0.99 ± 0.096	1.55 ± 0.14	0.853 ± 0.04	1.62 ± 0.26	2.12 ± 0.42	0.986 (active)
CCOC(=O)C1=C(C)NC(C)=C(C(=O)OCC)C1c1cccs1	0.836 ± 0.23	0.998 ± 0.089	0.965 ± 0.12	0.929 ± 0.071	1.09 ± 0.3	1.08 ± 0.25	0.978 (active)
CC(=O)NC(c1ccccc1)c1c(OC(=O)COc2ccccc2)ccc2ccccc12 (centres undefined)	0.73 ± 0.062	0.878 ± 0.049	0.714 ± 0.044	1.24 ± 0.062	0.987 ± 0.08	0.948 ± 0.12	1.01 (active)
Cc1cc(N2CCCCC2)nc2ccccc12	0.493 ± 0.041	0.701 ± 0.056	0.73 ± 0.093	0.982 ± 0.032	1.03 ± 0.098	1.21 ± 0.17	0.293 (inactive)
Clc1ccc(C=NN2CCN(C(c3ccccc3)c3ccccc3)CC2)cc1	1.06 ± 0.087	1.02 ± 0.087	0.928 ± 0.025	1.02 ± 0.051	1.05 ± 0.049	0.962 ± 0.1	0.996 (active)
OCC1OC(Oc2ccc(O)cc2)C(O)C(O)C1O (centres undefined)	1.23 ± 0.3	0.965 ± 0.069	1.02 ± 0.08	0.891 ± 0.049	1.14 ± 0.2	1.2 ± 0.11	1 (active)
CCCCOc1ccc(OCCCN2CCOCC2)cc1.Cl	1.2 ± 0.09	1.27 ± 0.16	1.25 ± 0.1	0.643 ± 0.054	0.852 ± 0.051	0.836 ± 0.071	0.981 (active)
Cc1cc(NC2CCCC2)nc2ccccc12	0.798 ± 0.21	1.48 ± 0.12	1.91 ± 0.27	1.12 ± 0.068	1.88 ± 0.28	2.72 ± 0.43	0.608 (inactive)
COc1ccc2c(Cl)c(C(=O)N3CCc4ccccc4C3)sc2c1	0.875 ± 0.13	0.87 ± 0.052	1.81 ± 0.77	0.845 ± 0.05	1.38 ± 0.095	1.48 ± 0.13	1.01 (active)
O=C(NCC(O)Cn1ccccc1=O)c1ccc(Cl)s1 (centres undefined)	0.94 ± 0.1	0.869 ± 0.087	1.01 ± 0.087	1.02 ± 0.047	1.41 ± 0.09	1.46 ± 0.12	1 (active)
O=C(COc1ccc2ccccc2c1)Nc1cnoc1	1.12 ± 0.35	1.14 ± 0.081	1.12 ± 0.088	0.92 ± 0.053	1.05 ± 0.17	0.942 ± 0.1	1 (active)
CN1CCN(CCCN2c3ccccc3Sc3ccc(Cl)cc32)CC1 [Prestw-399]	0.442 ± 0.026	0.845 ± 0.073	1.73 ± 0.048	1.23 ± 0.051	1.1 ± 0.085	1.46 ± 0.15	0.114 (inactive)
Cc1cccc(C(C)C)c1NC(=O)c1ccccc1Br	0.951 ± 0.16	0.956 ± 0.085	0.953 ± 0.074	0.988 ± 0.044	1.28 ± 0.23	1.14 ± 0.12	0.971 (active)
Cc1ccccc1N=Nc1ccc(NC(=O)c2ccnn2C)c(C)c1	1.12 ± 0.21	1.06 ± 0.086	0.946 ± 0.077	0.98 ± 0.039	1.21 ± 0.15	1.25 ± 0.21	1.01 (active)
CCc1ccccc1N(CC(=O)Nc1ccc(Cl)cc1C)S(C)(=O)=O	0.842 ± 0.087	1.05 ± 0.068	0.893 ± 0.047	0.88 ± 0.12	1.08 ± 0.14	0.876 ± 0.18	1 (active)
NC(=O)c1ccccc1O	1.18 ± 0.28	1.01 ± 0.051	0.978 ± 0.085	0.945 ± 0.032	1.23 ± 0.14	1.19 ± 0.16	0.993 (active)
Cc1cc2c(C)cc[n+](CCCS(=O)(=O)[O-])c2cc1C	0.942 ± 0.078	1.05 ± 0.066	0.918 ± 0.059	0.946 ± 0.038	1.42 ± 0.09	1.3 ± 0.22	1 (active)
c1cc2c3c(cccc3c1)-c1nc3ccccc3nc1-2	0.993 ± 0.17	1.09 ± 0.13	1.02 ± 0.095	0.984 ± 0.026	1.32 ± 0.15	1.59 ± 0.3	1.01 (active)
Cc1nc2ccc(Cl)cn2c(=O)c1NC(=O)c1c(F)cccc1Cl	0.78 ± 0.034	1.05 ± 0.11	0.96 ± 0.083	1.05 ± 0.049	1.09 ± 0.25	1.2 ± 0.41	0.965 (active)
